Assay results as given in PubChem BioAssay (NCATS).
Inconclusive results are not listed. Values without a mark were called inactive. Calls of active or inactive are those of the source. The call rests on the fitted dose curve; in most records, active means well fitted inhibition curve with a large enough effect in the repeat runs; inconclusive means weak or mixed curves; inactive means flat fitted curve, though single readings scatter.

target: Cytochrome P450 2D6 (Homo sapiens) (UniProt P10635); assay: Cytochrome P450 family 2 subfamily D member 6 (CYP2D6) small molecule antagonists: luciferase biochemical (cell-free) qHTS assay (AID 1645840); conditions: P450-Glo CYP2D6 enzyme, luciferin luminescence, 1 h; series mostly up to 57.4 µM; activity change, negative = inhibition: at the top concentration; further: nearly all actives have a fitted effect of over 55% in size
Sequence (P10635 whole entry, looked up): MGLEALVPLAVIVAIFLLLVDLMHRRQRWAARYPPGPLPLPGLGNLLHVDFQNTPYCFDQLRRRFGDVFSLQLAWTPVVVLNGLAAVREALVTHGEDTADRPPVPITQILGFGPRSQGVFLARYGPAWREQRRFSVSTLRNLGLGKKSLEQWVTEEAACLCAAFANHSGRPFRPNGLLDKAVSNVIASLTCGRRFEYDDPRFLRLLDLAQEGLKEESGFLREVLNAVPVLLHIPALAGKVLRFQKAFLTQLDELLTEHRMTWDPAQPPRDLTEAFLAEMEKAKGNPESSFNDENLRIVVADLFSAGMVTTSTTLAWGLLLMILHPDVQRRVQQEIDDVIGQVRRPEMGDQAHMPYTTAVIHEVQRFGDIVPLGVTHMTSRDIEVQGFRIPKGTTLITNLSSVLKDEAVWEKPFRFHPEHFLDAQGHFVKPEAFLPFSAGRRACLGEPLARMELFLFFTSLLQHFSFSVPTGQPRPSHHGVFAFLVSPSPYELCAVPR
Procedure: National Center for Advancing Translational Sciences [NCATS] Assay Overview: Cytochrome P450 (CYP) enzymes are membrane-bound hemeproteins that play a key role in metabolism of drugs and xenobiotics. Assaying the effect of chemicals on CYP isozymes is useful to minimize the adverse drug reactions and toxicities in drug development process. Chemical compounds were tested for their effect on CYP enzyme activities by using P450-Glo (TM) screening systems (Promega Corporation, Madison, WI). These systems provide a luminescent method containing proluciferin substrates and are converted to luciferin products by CYP isozymes. The luciferin products formed are detected with a luciferin detection reagent, and the amount of light produced is proportional to CYP activity. P450-Glo (TM) CYP2D6 screening system (Catalog. No. V9890) was used to detect the compounds that interfere in CYP2D6 activity.
Assay Protocol Summary: Two ul of enzyme-substrate mix was dispensed into medium binding white/solid 1536-well plates (Greiner Bio-One North America Inc., Monroe, NC) using a Flying Reagent Dispenser (FRD, Aurora Discovery, San Diego, CA). […] The assay plates were incubated at room temperature for 10 min. Then 2 ul of NADPH regeneration solution was added to each well of the assay plates using an FRD and incubated at room temperature for 1 h. The reaction was stopped by adding 4 ul of detection reagent using an FRD and after 20 min incubation at room temperature, the luminescence signal was measured using a ViewLux plate reader (Perkin Elmer, Shelton, CT). Data were expressed as relative luminescence units.
On the % scale 0 is the no-effect control and ±100 the full control effect; potency means the concentration at half of the fitted maximal effect.

Row | SMILES | activity change, negative = inhibition [%] | Potency
1 | CC(=O)NC[C@H]1CN(c2ccc(N3CCN(C(=O)CO)CC3)c(F)c2)C(=O)O1 | -2.29 | 
2 | COc1ccc(Oc2cc(C)c(-c3csc(NC(=O)c4ccncc4)n3)c(C)c2)cc1 |  | 3.01 µM (active)
3 | O=C(COc1cccc2c(=O)[nH]ccc12)c1ccccc1 | -22.4 | 
4 | CCCCCCOc1cc2c(cc1N(C)c1ncc(C(=O)O)cn1)C(C)(C)CCC2(C)C |  | 10.7 µM (active)
5 | COc1ccc(C(=O)C2CCN(CC(=O)N(Cc3nc4c(c(=O)[nH]3)COCC4)CC3CC3)CC2)cc1 | -16.1 | 
6 | COc1cc(N)c(Cl)cc1C(=O)NC[C@@H]1CCN2CCC[C@@H]12 |  | 10.7 µM (active)
7 | CCOCc1cc(OC)c(-c2ccc(C[C@H](NC(=O)c3c(F)cccc3F)C(=O)O)cc2)c(OC)c1 | 6.56 | 
8 | CCOCCOC(=O)/C=C/c1ccc(OC)cc1 | -11.7 | 
9 | COc1cc2ncnc(Nc3ccc(F)c(Cl)c3)c2cc1NC(=O)/C=C/CN1CCCCC1 |  | 0.0477 µM (active)
10 | CC(C)[C@@H](CS(=O)(=O)C(C)C)N1C(=O)[C@@](C)(CC(=O)O)C[C@H](c2cccc(Cl)c2)[C@H]1c1ccc(Cl)cc1 | 1.05 | 
11 | N#Cc1cnc2cnc(NCc3cccnc3)cc2c1Nc1ccc(F)c(Cl)c1 |  | 0.756 µM (active)
12 | CON(C)C(=O)[C@H](O)[C@H](Cc1ccccc1)NC(=O)c1cc2cc(Cl)ccc2[nH]1 |  | 21.3 µM (active)
13 | CC(=O)SCC(=O)c1ccc(NS(=O)(=O)c2ccc(OCCCN(C)C)cc2)nc1 | -4.45 | 
14 | CCN(CC)Cc1ccc(C(=O)N(CCc2ccccc2OC)[C@@H]2CCNC2)cc1 |  | 13.5 µM (active)
15 | CCCn1c(=O)c2[nH]c(-c3ccc(OCC(=O)O)cc3)nc2n(CCC)c1=O | 11.8 | 
16 | CN1CCc2nc(C(=O)N[C@@H]3C[C@@H](C(=O)N(C)C)CC[C@@H]3NC(=O)C(=O)Nc3ccc(Cl)cn3)sc2C1 | 23.9 | 
17 | COc1cc2nc(N3CCC(N4CCCCC4)CC3)nc(NC3CCCCCC3)c2cc1OC |  | 7.56 µM (active)
18 | O=C(CC(c1ccccc1)c1ccccc1)N1CCN(C(c2ccccc2)c2ccccc2)CC1 | 1.9 | 
19 | O=C(O)[C@H](Cc1ccc(Nc2nccc3ccncc23)cc1)NC1=C(Br)C(=O)C12CCCCC2 | 0.157 | 
20 | Cc1ccc(S(=O)(=O)Nc2ccccc2N2CCCCC2)s1 | -6.43 | 

Row | SMILES | activity change, negative = inhibition [%] | Potency
21 | Cc1cc(C)c(Nc2ccnc(Nc3ccc(C#N)cc3)n2)c(C)c1 |  | 10.7 µM (active)
22 | O=C(Nc1ccc(S(=O)(=O)Nc2nccs2)cc1)C(c1ccccc1)c1ccccc1 |  | 19 µM (active)
23 | CCN(CC)CCN(Cc1ccc(-c2ccc(C(F)(F)F)cc2)cc1)C(=O)Cn1c(SCc2ccc(F)cc2)nc(=O)c2c1CCC2 |  | 9.52 µM (active)
24 | C=CC(=O)Nc1cc(Nc2nccc(-c3c[nH]c4ccccc34)n2)c(OC)cc1N(C)CCN(C)C | -29.1 | 
25 | COc1ccc(CCO[C@@H]2CCCC[C@H]2N2CC[C@@H](O)C2)cc1OC |  | 10.7 µM (active)
26 | Cc1c(C(=O)Nc2ccc(N3CC(C)OC(C)C3)nc2)cccc1-c1ccc(OC(F)(F)F)cc1 (stereo not given) | 1.63 | 
27 | CN1CCN(Cc2ccc(-c3cnc4[nH]cc(-c5ccc6[nH]ccc6c5)c4c3)cc2)CC1 |  | 2.13 µM (active)
28 | COc1cc2ncnc(N3CCC(Oc4cnc5ccccc5n4)C3)c2cc1OC (stereo not given) | -17 | 
29 | Cc1ccc(NC(=O)Nc2cc(C(F)(F)F)ccc2F)cc1Nc1ccc2c(c1)NC(=O)/C2=C\c1ccc[nH]1 | -1.79 | 
30 | CC(C)(C#N)c1ccc(N2C(=O)OCc3cnc4ccc(-c5cnc6ccccc6c5)cc4c32)cc1 | -7.06 | 
31 | CC1(C)CCC(C)(C)c2cc(C3(c4ccc(C(=O)O)cc4)OCCO3)ccc21 | -3.68 | 
32 | Cc1nc2sc(C(=O)NCc3ccncc3)c(N)c2c(C)c1Cl |  | 2.39 µM (active)
33 | O=C(Cc1ccc(-c2ccccc2)cc1)NC1CCC1 | 8.87 | 
34 | N#Cc1cc(F)cc(-c2nc(-c3ccccn3)no2)c1 |  | 10.7 µM (active)
35 | CN(C)C1CCN(C(=O)c2ccc(NC(=O)Nc3ccc(-c4nc(N5CCOCC5)nc(N5CCOCC5)n4)cc3)cc2)CC1 | -5.36 | 
36 | CCCCc1ccc(C(=O)Nc2cc(-c3ccc(Cl)cc3)nn2-c2ccc(Cl)cc2)cc1 | 2.38 | 
37 | Cc1ccc(-c2ccc3c(ccc4sc5c(c43)NC[C@@H](C)NC5=O)n2)cn1 | 4.79 | 
38 | CCc1cnn2c(NCc3ccc[n+]([O-])c3)cc(N3CCCCC3CCO)nc12 (stereo not given) | 0.0321 | 
39 | Cc1cc(C)c(CNC(=O)c2cc(-c3ccc(CN4CCOCC4)cc3)cc3c2cnn3C2CCCC2)c(=O)[nH]1 | -20.7 | 
40 | COc1cc2ncnc(Nc3ccc(O)cc3)c2cc1OC | 1.05 | 
